According to PubChem BioAssay (Tox21):
Values joined by “and” are separate entries in the source; they are usually repeats but may differ in a detail not shown here. Equal values may be shown once. Inconclusive results are not listed. A call without a number means that no potency is given here. Some structures have more than one record in an assay (separate samples or runs), and their calls can disagree. Active and inactive are the calls of the source. Calls follow the shape of the dose curve; as a rule, active = well fitted inhibition curve with a large enough effect in the repeat runs; inconclusive = weak or mixed curves; inactive = no such curve, though single readings can be large or run the other way.

target: Cytochrome P450 2C9 (Homo sapiens) (UniProt P11712); assay: Cytochrome P450 Family 2 Subfamily C Member 9 (CYP2C9) small molecule antagonists: luciferase reporter qHTS assay (AID 1671198); details: P450-Glo CYP2C9 enzyme assay, luciferin luminescence; series mostly up to 115 µM; also: nearly all actives have a fitted effect of over 50% in size
From the text: U.S. Tox21 Program National Center for Advancing Translational Sciences [NCATS] U.S. Environmental Protection Agency [EPA] National Institutes of Environmental Health Sciences [NIEHS] National Toxicology Program [NTP] U.S. Food and Drug Administration [FDA] Tox21 Assay Overview: Cytochrome P450 (CYP) enzymes are membrane-bound hemeproteins that play a key role in metabolism of drugs and xenobiotics. Evaluation of the effect of chemicals on CYP isozymes is useful to minimize the adverse drug reactions and toxicities in drug development process. Tox21 chemicals were tested for their effect on CYP enzyme activities by using P450-Glo (TM) screening systems (Promega Corporation, Madison, WI). These systems provide a luminescent method containing proluciferin substrates and are converted to luciferin products by CYP isozymes. The luciferin products formed are detected with a luciferin detection reagent, and the amount of light produced is proportional to CYP activity. P450-Glo (TM) CYP2C9 screening system (Catalog. No. V9790) was used to detect the compounds that interfere in CYP2C9 activity.
Tox21 Assay Protocol Summary: Two ul of enzyme-substrate mix was dispensed into medium binding white/solid 1536-well plates (Greiner Bio-One North America Inc., Monroe, NC) using a BioRaptr Flying Reagent Dispenser (FRD, Beckman Coulter, Brea, CA). […] The assay plates were incubated at room temperature for 10 min. Then 2 ul of NADPH regeneration solution was added to each well of the assay plates using an FRD and incubated at 37C for 1 h. The reaction was stopped by adding 4 ul of detection reagent using an FRD and after 20 min incubation at room temperature the luminescence signal was measured using a ViewLux plate reader (Perkin Elmer, Shelton, CT). Data were expressed as relative luminescence units.
Potency is read from the fitted curve at half-maximal effect.

Cytochrome P450 2C9 (Homo sapiens), sequence (P11712 whole entry, looked up): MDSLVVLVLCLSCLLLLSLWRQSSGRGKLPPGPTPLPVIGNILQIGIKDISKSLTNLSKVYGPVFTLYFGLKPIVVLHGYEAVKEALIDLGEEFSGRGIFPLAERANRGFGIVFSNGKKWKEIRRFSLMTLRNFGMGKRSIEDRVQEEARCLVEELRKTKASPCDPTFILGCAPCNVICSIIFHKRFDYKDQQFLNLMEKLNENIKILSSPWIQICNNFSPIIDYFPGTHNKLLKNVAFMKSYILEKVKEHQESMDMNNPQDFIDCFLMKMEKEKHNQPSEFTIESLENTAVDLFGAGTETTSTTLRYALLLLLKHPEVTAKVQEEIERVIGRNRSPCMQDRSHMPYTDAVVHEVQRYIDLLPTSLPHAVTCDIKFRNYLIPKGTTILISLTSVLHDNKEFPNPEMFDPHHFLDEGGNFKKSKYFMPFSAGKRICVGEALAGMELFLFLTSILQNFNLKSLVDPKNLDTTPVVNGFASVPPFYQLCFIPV

**Q.** For `CC(Oc1ccc(Cl)cc1Cl)C(=O)O` (stereo not given), which Potency is on record?
**A.** 35.7 µM (active) and 71 µM (active)

**Q.** With `CC1C=[C-]C=C1.[C-]#[O+].[C-]#[O+].[C-]#[O+].[Mn]` as the compound, how does the Potency read?
**A.** inactive

**Q.** For `CCCCCCCCCCCC#N`, which Potency is on record?
**A.** inactive

**Q.** How did the Potency turn out when `COCCl` was run?
**A.** inactive

**Q.** For `CN=C=S`, which Potency is on record?
**A.** inactive

**Q.** How did the Potency turn out when `COc1ccc2c3c1O[C@H]1[C@@H](O)C=C[C@H]4[C@@H](C2)N(C)CC[C@@]341` was run?
**A.** inactive

**Q.** `ClCc1cccnc1` was tested. Which Potency did it give?
**A.** inactive

**Q.** Which Potency does the source give for `CC(C)NC(=O)N1CC(=O)N(c2cc(Cl)cc(Cl)c2)C1=O` here?
**A.** 1.26 µM (active)

**Q.** With `CN(C)N=O` as the compound, how does the Potency read?
**A.** inactive

**Q.** With `c1ccc2c(c1)Oc1ccccc1O2` as the compound, how does the Potency read?
**A.** inactive

**Q.** For `CC(=O)C=C(C)C`, which Potency is on record?
**A.** inactive

**Q.** How did the Potency turn out when `CCCCN(CC)C(=O)SCCC` was run?
**A.** inactive

**Q.** For `CC(NC(C)(C)C)C(=O)c1cccc(Cl)c1` (stereo not given), which Potency is on record?
**A.** inactive

**Q.** With `O=S(=O)(c1ccc(Cl)cc1)c1cc(Cl)c(Cl)cc1Cl` as the compound, how does the Potency read?
**A.** 28.3 µM (active)

**Q.** For `CC(C)(Cl)Cl`, which Potency is on record?
**A.** inactive

**Q.** Which Potency does the source give for `Clc1cccc(Cl)c1Cl` here?
**A.** inactive

**Q.** For `c1ccc2c(c1)oc1ccccc12`, which Potency is on record?
**A.** 36.1 µM (active) and inactive

**Q.** Which Potency does the source give for `CCCCN(CCCC)SN(C)C(=O)Oc1cccc2c1OC(C)(C)C2` here?
**A.** 40.6 µM (active) and 31.7 µM (active)

**Q.** `Cc1[nH]c(=O)n(C(C)(C)C)c(=O)c1Cl` was tested. Which Potency did it give?
**A.** inactive

**Q.** `Cc1ccc(N)cc1N` was tested. Which Potency did it give?
**A.** 34.6 µM (active) and 39.9 µM (active)

**Q.** `CC(C)C#N` was tested. Which Potency did it give?
**A.** inactive

**Q.** `C=CC(N)=O` was tested. Which Potency did it give?
**A.** inactive

**Q.** With `c1cc2c3c(cccc3c1)CC2` as the compound, how does the Potency read?
**A.** inactive

**Q.** How did the Potency turn out when `CN(N=O)c1ccccc1` was run?
**A.** inactive

**Q.** For `CCN(CC)c1ccccc1`, which Potency is on record?
**A.** inactive and 71 µM (active)

**Q.** For `O=NN1CCCC1`, which Potency is on record?
**A.** inactive

**Q.** Which Potency does the source give for `Nc1ccccc1C(=O)O` here?
**A.** inactive

**Q.** Which Potency does the source give for `CON(C)C(=O)Nc1ccc(Cl)c(Cl)c1` here?
**A.** 40.1 µM (active) and 39.9 µM (active)

**Q.** With `CCC(C)(CC)c1cc(NC(=O)c2c(OC)cccc2OC)on1` as the compound, how does the Potency read?
**A.** 35.7 µM (active) and 34.2 µM (active)

**Q.** `C=C(C)CCl` was tested. Which Potency did it give?
**A.** inactive

**Q.** For `C=CCO`, which Potency is on record?
**A.** inactive

**Q.** With `O=C1CCCN1` as the compound, how does the Potency read?
**A.** inactive

**Q.** With `Cc1cccc([N+](=O)[O-])c1` as the compound, how does the Potency read?
**A.** inactive

**Q.** Which Potency does the source give for `BrCCBr` here?
**A.** inactive

**Q.** How did the Potency turn out when `O=NN1CCCCCCC1` was run?
**A.** inactive

**Q.** For `O=[N+]([O-])c1ccc(Oc2ccc(Cl)cc2Cl)cc1`, which Potency is on record?
**A.** 28.4 µM (active) and 31.7 µM (active)

**Q.** With `O=C(O)c1ccccn1` as the compound, how does the Potency read?
**A.** inactive

**Q.** How did the Potency turn out when `Nc1ccc(Cc2ccc(N)cc2)cc1` was run?
**A.** 31.2 µM (active) and inactive

**Q.** `CCNc1nc(NC(C)C)nc(SC)n1` was tested. Which Potency did it give?
**A.** inactive

**Q.** How did the Potency turn out when `CCNc1nc(NC(C)(C)C)nc(SC)n1` was run?
**A.** inactive
